The record followed here is PubChem BioAssay (NCI).

Several values for one entry are separate records, joined by “and”; a condition that tells them apart may be missing. Equal values may be shown once. This is part of a sample that, as a whole, favours compounds with a hit. Of some 83,000 tested, about 20% had one in any assay.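 Results are percent growth after 48 hours of single-concentration exposure. 100 means growth as in untreated cells, lower positive values show inhibition; negative values down to -100 show cell death.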 Activity calls are given as the source filed them. The calls were made as follows: active = growth percent below 10; inactive = the rest.

Holding throughout (assay): NCI-60 one-dose screen, 48 h (100 = growth as untreated, 0 = no growth, -100 = all killed)
Details in all cases: 10 µM unless noted

Test [1] has as its system SR leukemia.
For test [2], the system named is RPMI-8226 leukemia.
For test [3], the system named is OVCAR-8 ovarian.
For test [4], the system named is OVCAR-4 ovarian.
Test [5] has as its system SK-OV-3 ovarian.
The subject of test [6] is IGROV1 ovarian.
The subject of test [7] is OVCAR-3 ovarian.
The subject of test [8] is NCI/ADR-RES ovarian.
Test [9] concerns T-47D breast.
Test [10] deals with BT-549 breast.
Test [11] concerns MDA-MB-435 melanoma.
The test system of test [12] is SW-620 colon.
Test [13] has as its system MCF7 breast.
The test system of test [14] is HCT-116 colon.
Test [15] deals with HCC-2998 colon.
Test [16] has as its system KM12 colon.
Test [17] has as its system OVCAR-5 ovarian.
Test [18] deals with HS 578T breast.

With `Cc1cc(O)c(C(C)C)cc1S(=O)(=O)O` (tested in a mixture with another compound), the growth in test [1] is 109% (inactive) and -17.3% (active) and 92.1% (inactive); in test [2], 88.4% (inactive) and -13.4% (active) and 99.5% (inactive); in [3], 97.7% (inactive) and 13.6% (inactive) and 97.5% (inactive); in test [4], 89.5% (inactive) and 100% (inactive); in [5] it was 105% (inactive) and 5.41% (active) and 118% (inactive); in test [6] it was 102% (inactive) and -2.34% (active) and 93.9% (inactive). Besides, the growth in test [7] was 109% (inactive) and -20.4% (active) and 107% (inactive); in test [8], 95.3% (inactive) and 2.8% (active) and 111% (inactive); in test [9], 89.2% (inactive) and 58.9% (inactive) and 96.5% (inactive); in test [10], 96.8% (inactive) and -9.88% (active) and 113% (inactive); in test [11] it was 104% (inactive) and -12.6% (active) and 112% (inactive); in test [12] it was 109% (inactive) and 23.2% (inactive) and 102% (inactive). The growth in [13] is 89.5% (inactive) and 4.62% (active) and 81.2% (inactive); in test [14], 85.9% (inactive) and 6.36% (active) and 104% (inactive); in test [15], 91.7% (inactive) and -59% (active) and 112% (inactive); in [16], 116% (inactive) and 13.2% (inactive) and 113% (inactive).
Turning to `CC(C)CNC(=O)c1ccccc1C(=O)NC1(C(=O)NCC(C)C)CCCC1`, the growth in test [1] was 110% (inactive) and 90.5% (inactive); in test [3] it was 101% (inactive) and 104% (inactive); in test [17], 98.6% (inactive) and 98.3% (inactive); in test [4], 107% (inactive) and 111% (inactive); in [5], 107% (inactive) and 99.5% (inactive); in test [6], 111% (inactive) and 102% (inactive). Further, the growth in test [7] was 116% (inactive) and 109% (inactive); in [18], 110% (inactive) and 105% (inactive); in [8], 106% (inactive) and 105% (inactive); in test [9], 106% (inactive) and 95.5% (inactive); in test [11] it was 101% (inactive) and 105% (inactive); in test [12] it was 102% (inactive) and 106% (inactive). The growth in test [13] was 103% (inactive) and 106% (inactive); in [14] it was 106% (inactive) and 104% (inactive); in [15], 101% (inactive) and 103% (inactive); in [16] it was 112% (inactive) and 104% (inactive).
As to `O=[N+]([O-])c1ccc(Oc2ccccc2)cc1`, the growth in test [1] is 89.7% (inactive) and 102% (inactive); in [3], 109% (inactive) and 103% (inactive); in test [17] it was 96.1% (inactive) and 97.3% (inactive); in test [4], 113% (inactive) and 121% (inactive); in [5] it was 109% (inactive) and 103% (inactive); in test [6], 84.4% (inactive) and 104% (inactive). Besides, the growth in test [7] is 111% (inactive); in [18] it was 100% (inactive); in test [8], 96.2% (inactive) and 107% (inactive); in test [9], 116% (inactive) and 100% (inactive); in [10] it was 83.9% (inactive) and 106% (inactive); in [11], 101% (inactive) and 131% (inactive). The growth in test [12] is 95.7% (inactive) and 94.1% (inactive); in test [13], 105% (inactive) and 95.2% (inactive); in test [14], 98.2% (inactive) and 106% (inactive); in test [15], 102% (inactive) and 105% (inactive); in test [16], 101% (inactive) and 105% (inactive).
For `CN1CCN(Cc2occc(=O)c2O)CCN(C)CCN(Cc2occc(=O)c2O)CC1`, the growth in test [1] is 79.5% (inactive) and 31.1% (inactive); in [3], 98.8% (inactive) and 64.2% (inactive); in test [17] it was 104% (inactive) and 72.1% (inactive); in test [4], 102% (inactive) and 77% (inactive); in test [5], 91% (inactive) and 49.5% (inactive); in [6] it was 96.3% (inactive) and 54% (inactive). Also, the growth is 117% (inactive) and 28.6% (inactive) in test [7]; 90.4% (inactive) and 84.2% (inactive) in test [18]; 105% (inactive) and 78.7% (inactive) in test [8]; 93.8% (inactive) and 77.4% (inactive) in [9]; 97.1% (inactive) and 84% (inactive) in [10]; 108% (inactive) and 47.3% (inactive) in test [11]. Besides, the growth in test [12] was 113% (inactive) and 15.6% (inactive); in [13], 91.6% (inactive) and 24.9% (inactive); in test [14] it was 100% (inactive) and 10.6% (inactive); in test [15] it was 112% (inactive) and 47.5% (inactive); in [16], 109% (inactive) and 28.9% (inactive).
`S=C(S)N1CCCC1`: the growth in [1] was 65.2% (inactive) and 83.6% (inactive); in test [2] it was 93% (inactive) and 91.3% (inactive); in test [3], 106% (inactive) and 94.1% (inactive); in test [5], 116% (inactive) and 112% (inactive); in test [6], 58.9% (inactive) and 56.5% (inactive); in test [7], 69.5% (inactive) and 100% (inactive). Further, the growth is 107% (inactive) and 99.1% (inactive) in [8]; 98.4% (inactive) and 89% (inactive) in test [9]; 91% (inactive) and 114% (inactive) in test [10]; 109% (inactive) and 90.9% (inactive) in [11]; 96.2% (inactive) and 84.8% (inactive) in test [12]; 72.9% (inactive) and 61.8% (inactive) in [13]. Also, the growth in test [14] is 89.7% (inactive) and 86.2% (inactive); in test [15], 113% (inactive) and 94.9% (inactive); in [16] it was 90.4% (inactive) and 93.9% (inactive).
Turning to `CCOc1ccc2cc(-c3nn(CC4CCNCC4)c4ncnc(N)c34)ccc2c1`, the growth in test [1] is 59.3% (inactive) and -25.2% (active); in [3], 92.1% (inactive) and 58.5% (inactive); in [17], 92% (inactive) and 70.5% (inactive); in [4] it was 55.8% (inactive) and 42.7% (inactive); in [5], 91.7% (inactive) and 45.9% (inactive); in test [6] it was 92.7% (inactive) and 47.8% (inactive). In addition, the growth in test [7] is 101% (inactive) and 74.7% (inactive); in [8], 99.5% (inactive) and 93.5% (inactive); in test [9] it was 71% (inactive) and 34.2% (inactive); in [10], 86.1% (inactive) and 36.2% (inactive); in test [11], 95.4% (inactive) and 14.9% (inactive); in [12], 91.6% (inactive) and 37.3% (inactive). In addition, the growth in [13] was 78.8% (inactive) and 46.2% (inactive); in [14], 80.4% (inactive) and 16.4% (inactive); in [15] it was 110% (inactive) and 49.1% (inactive); in test [16], 14.5% (inactive) and 11.9% (inactive).
Take `CCOC(=O)Nc1nc2ccccc2[nH]1`: the growth in test [1] was 98.9% (inactive); in [3] it was 97.7% (inactive) and 50.6% (inactive); in [17], 109% (inactive) and 58.4% (inactive); in test [4], 111% (inactive) and 83% (inactive); in test [5] it was 103% (inactive) and 31.1% (inactive); in test [7], 122% (inactive) and 1.16% (active). Also, the growth in test [18] is 11.2% (inactive); in test [8], 104% (inactive) and 3.49% (active); in test [9] it was 110% (inactive) and 42.1% (inactive); in test [10] it was 105% (inactive) and 11.7% (inactive); in test [11], 96.1% (inactive) and -30% (active); in test [12] it was 108% (inactive) and 12% (inactive). Besides, the growth in test [13] is 113% (inactive) and 17.8% (inactive); in [14], 106% (inactive) and 23% (inactive); in test [15], 108% (inactive) and -9.87% (active); in test [16] it was 106% (inactive) and 26.2% (inactive).
Turning to `CCN(CC)CCNc1cc(-c2cccc(OC(F)(F)F)c2)nc2ccc(N3CCCC3)cc12`, the growth in [1] is -29.4% (active) and -36.8% (active) and -10.8% (active); in test [3], 39.7% (inactive) and 2.29% (active) and 22.4% (inactive); in test [17], 50.6% (inactive) and 5.44% (active) and 34.6% (inactive); in test [4], 59.3% (inactive) and 44.7% (inactive) and 30% (inactive); in [5] it was 52.6% (inactive) and 10.9% (inactive) and 53.6% (inactive); in test [6] it was -14.8% (active) and 6.93% (active) and 25.2% (inactive). Besides, the growth in test [7] was 75.8% (inactive) and -2.31% (active) and 47.2% (inactive); in test [18] it was 66.4% (inactive) and -7.2% (active) and 38.9% (inactive); in [8] it was 9.79% (active) and -16.8% (active) and 25.2% (inactive); in test [9], 64.4% (inactive) and -11.2% (active) and 20.9% (inactive); in test [10], -70.7% (active) and 34.3% (inactive) and 62.7% (inactive); in test [11] it was -4.48% (active) and -55% (active) and -33.6% (active). Moreover, the growth is 31% (inactive) and 0.803% (active) and 8.35% (active) in test [12]; 6.94% (active) and -27.3% (active) and -21.5% (active) in test [13]; -88% (active) and -45.7% (active) and 4.4% (active) in test [14]; 23.8% (inactive) and -45.2% (active) and -4.48% (active) in [15]; 32.3% (inactive) and -1.83% (active) and 9.39% (active) in test [16].
Consider `CNC(=O)c1cccc(-c2ccc3c(N4CCOC[C@@H]4C)nc(N4CCOC[C@@H]4C)nc3n2)c1`, for which the growth in test [1] is 9.14% (active) and 1.3% (active); in test [3], -4.37% (active) and -7.81% (active); in test [17] it was 8.26% (active) and -3.61% (active); in test [4], -17.7% (active) and -18.2% (active); in [5], -23% (active) and -36.9% (active); in test [6] it was -16.6% (active) and -36.1% (active). The growth is 4.95% (active) and 11.5% (inactive) in test [7]; -31.1% (active) in [18]; 1.66% (active) and -15.6% (active) in test [8]; -24.4% (active) and -34.1% (active) in test [9]; -7.8% (active) and -13.9% (active) in test [10]; 11.4% (inactive) and 5.84% (active) in test [12]. Besides, the growth was 5.66% (active) and 4.27% (active) in test [13]; 27.7% (inactive) and 15.4% (inactive) in [14]; 18.6% (inactive) and 4% (active) in test [15]; 11.7% (inactive) and 13.2% (inactive) in test [16].
